Sfp PPTase inh – Sfp phosphopantetheinyl transferase inhibition; actives 3.5% (n = 310,000); Biochemical Sfp PPTase activity, qHTS; Potency, µM, inactives show largest response in the series, negative = inhibition, most hits filed as inhibitors;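 further: the enzyme is Sfp with the accession as filed and its product quenches rhodamine fluorescence; 0% = enzyme reaction without inhibitor and -100% = no enzyme wells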
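Step 1, compound plus 15 nM Sfp-PPTase, 15 min, room temperature. Step 2, add rhodamine-CoA (5 uM) and BHQ-2-YbbR (12.5 uM). Step 3, read 525/598 nm fluorescence at 0 and 30 min.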
PLK1 PBD inh – inhibitors of human PLK1 polo-box domain binding. P53350. Plk1 PBD binding of FITC phosphopeptide, fluorescence polarization. Potency, µM, for inactives: max response, negative = inhibition, actives largely listed as inhibitors. actives 2.8% (n = 360,000); further: series mostly up to about 57 µM; on the % scale 0 is the no-effect control and ±100 the full control effect; nearly all actives have a fitted effect of over 65% in size
JMJD2A Tudor – blocks the human JMJD2A Tudor domain. AlphaScreen JMJD2A-Tudor / H3K4me3 peptide binding. actives 4.4% (n = 390,000). O75164. Potency, µM (highest dose often 114 µM), for the others: at the top dose activity change, negative = inhibition, actives largely listed as inhibitors; further: on the % scale 0 is the no-effect control and ±100 the full control effect; nearly all actives have a fitted effect of over 50% in size
Target sequence (O75164 whole entry, looked up, the tested form may be a part): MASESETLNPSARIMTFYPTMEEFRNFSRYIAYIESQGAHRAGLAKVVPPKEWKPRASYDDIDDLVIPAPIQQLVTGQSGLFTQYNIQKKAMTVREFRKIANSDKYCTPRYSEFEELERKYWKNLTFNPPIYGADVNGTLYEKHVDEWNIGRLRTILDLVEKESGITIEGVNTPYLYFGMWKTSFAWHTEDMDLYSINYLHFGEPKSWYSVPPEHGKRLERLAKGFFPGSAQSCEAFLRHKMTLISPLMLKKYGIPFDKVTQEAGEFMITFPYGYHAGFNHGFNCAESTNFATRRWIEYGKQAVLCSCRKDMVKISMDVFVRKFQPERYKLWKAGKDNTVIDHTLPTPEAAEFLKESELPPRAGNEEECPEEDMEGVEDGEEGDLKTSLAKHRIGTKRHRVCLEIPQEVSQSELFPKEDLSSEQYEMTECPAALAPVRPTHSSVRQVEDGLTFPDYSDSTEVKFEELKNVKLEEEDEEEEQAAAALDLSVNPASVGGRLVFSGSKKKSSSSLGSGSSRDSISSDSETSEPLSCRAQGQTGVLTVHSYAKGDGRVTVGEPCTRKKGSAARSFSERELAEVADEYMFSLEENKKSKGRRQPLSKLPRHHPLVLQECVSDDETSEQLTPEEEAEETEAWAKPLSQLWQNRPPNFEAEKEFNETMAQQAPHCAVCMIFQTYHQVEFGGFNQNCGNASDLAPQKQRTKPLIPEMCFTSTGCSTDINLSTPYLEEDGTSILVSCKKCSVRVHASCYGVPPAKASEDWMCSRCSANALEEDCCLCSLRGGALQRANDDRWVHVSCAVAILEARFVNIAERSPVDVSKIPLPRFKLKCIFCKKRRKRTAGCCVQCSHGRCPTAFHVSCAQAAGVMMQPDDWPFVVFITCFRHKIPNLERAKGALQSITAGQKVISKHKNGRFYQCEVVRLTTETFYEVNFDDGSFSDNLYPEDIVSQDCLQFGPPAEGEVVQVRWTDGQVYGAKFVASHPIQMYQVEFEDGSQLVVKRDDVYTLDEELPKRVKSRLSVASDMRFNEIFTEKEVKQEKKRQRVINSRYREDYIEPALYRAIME
G9a inh – blocks human histone lysine methyltransferase G9a. G9a H3K9 monomethylation, AlphaScreen, 2 h. actives 8.8% (n = 350,000). Q96KQ7. Potency, µM (series often up to 102 µM), for the others: top-dose activity, negative = inhibition, hits mostly inhibitors; further: on the % scale 0 is the no-effect control and ±100 the full control effect; nearly all actives have a fitted effect of over 75% in size
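G9a (20 nM) was preincubated 15 min with compound, then reacted 2 h at room temperature with 500 nM biotin-H3K9 peptide and 20 µM SAM. Monomethyl-H3K9 detected by AlphaScreen using anti-H3K9me1 antibody.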
HP1b binding inh – HP1-beta chromodomain-methylated histone interaction inhibition; P83916; AlphaScreen HP1-beta / biotin-H3K9me3 peptide binding; Potency, µM (top dose mostly 114 µM), without a hit: at the highest dose activity change, negative = inhibition, hits mostly inhibitors; actives 0.56% (n = 390,000); AID 540317; further: nearly all actives have a fitted effect of over 70% in size
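AlphaScreen: HP1-beta (50 nM) preformed 30 min with biotin-H3(1-18)K9me3 peptide (50 nM) in PBS pH 7.4, 0.01% Tween-20. Compound added for 30 min at RT, then streptavidin donor/nickel chelate acceptor beads (10 ug/mL) for 30 min.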
BAZ2B block – blocks human BAZ2B | AlphaScreen BAZ2B-H3K14Ac peptide displacement | Potency, µM (titrated, usually from 114 µM), without a hit: top-dose activity change, negative = inhibition, most hits filed as inhibitors | actives 4.4% (n = 360,000) | AID 504333; further: on the % scale 0 is the no-effect control and ±100 the full control effect; nearly all actives have a fitted effect of over 60% in size
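AlphaScreen displacement of biotin-H3(5-23)K14Ac peptide (50 nM final) from BAZ2B (50 nM final) in PBS pH 7.4, 0.01% Tween-20; complex preformed 30 min RT, then compounds (top 110 uM) 30 min RT, beads 20 min dark.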
An asterisk follows results filed as active; ? = inconclusive; · = no result shown; [ ] = another dose, or the depositor's remark. Hits are enriched below; roughly 12% of the tested compounds scored in any of these assays. The call rests on the fitted dose curve; in most records, active means well fitted curve in the direction sought with a large enough effect; inconclusive means small, poorly fitted or top-dose-only effect, or another doubt; inactive means no such curve, though single readings can be large; an effect the other way counts as inactive or inconclusive. Potency means the concentration at half of the fitted maximal effect.

SMILES	Sfp PPTase inh	PLK1 PBD inh	JMJD2A Tudor	G9a inh	HP1b binding inh	BAZ2B block
O=C(c1ccco1)N1N=C(c2cccs2)CC1c1ccc(F)cc1 (stereo not given)	56µM*	-5%	-14%	-29%[59 µM]	28%	-3%
COc1cc(CNCc2ccccn2)ccc1OCc1ccccc1Cl	1%	0%	45µM*	?	-2%	?
CC(Sc1ncn[nH]1)C(=O)NCc1ccccc1 (stereo not given)	14%	-13%	-12%	39%	22%	0%
CCn1c(Oc2ccccc2)nc2c1c(=O)n(C)c(=O)n2C	9%	27µM*	-12%[57.1 µM]	-1%[0.501 µM]	-9%	12%
O=C(NNS(=O)(=O)c1ccc(Br)cc1)c1ccncc1	-4%	-4%	?	39%[0.501 µM]	5%	-28%
CCCC(=O)NC(NC1CCS(=O)(=O)C1)C(Cl)(Cl)Cl (stereo not given)	1%	27µM*	-16%[11.4 µM]	·	-16%	-4%
O=Cc1cn(-c2ccccc2)nc1-c1ccc(F)cc1	0%	0%	-12%	30%	56%	7%
CCCNC(=O)C1(C)CCN(Cc2cc(C(F)(F)F)ccc2Cl)C1 (stereo not given)	·	-5%	·	·	·	·
CCOc1ccc(NCc2ccccc2OCc2cccc(F)c2)cc1	-20%	-7%	?	10µM*	3%	?
CCCCn1c(SCC(=O)N2CCC(C)CC2)nc2cc(S(N)(=O)=O)ccc21	?	-7%	-14%	7.9µM*	8%	-36%
Cc1cc2nc3c(=O)[nH]c(=O)nc-3n(C[C@H](O)[C@H](O)[C@H](O)COP(=O)(O)OP(=O)(O)OC[C@H]3O[C@@H](n4cnc5c(N)ncnc54)[C@H](O)[C@@H]3O)c2cc1C	1%	·	·	-29%[12.7 µM]	·	·
COC(=O)c1nc(NC(=O)c2ccc(Br)cc2)n[nH]1	9%	24µM*	-4%	-46%[59 µM]	64%	-1%
COc1ccc2nc(-c3ccc(N(C)C)cc3)sc2c1	-26%	·	-10%	·	·	·
CN1CCN(C(=O)c2cc(Cl)cc(Cl)c2NC(=O)c2ccco2)CC1	11%	27µM*	-12%	17%	-8%	-2%
Cc1cc(Cl)ccc1NNC(=O)CCc1ccccc1	6%	-2%	-13%	28µM*	17%	-17%
COc1ccc2c(c1)c(-c1csc(N)n1)c(C)n2C	-16%	-11%	-55%	7%[0.501 µM]	-13%	79µM*
COc1ccccc1-c1ccc2ncnc(NCc3cnc(C)cn3)c2c1	-17%	·	·	3%[0.501 µM]	·	·
C[C@@H](C(=O)N[C@@H](Cc1c[nH]c2ccccc12)C(=O)O)n1nnc2ccccc2c1=O	18%	30µM*	?	12%[12.7 µM]	9%	-8%
CC(C)(CS(=O)(=O)[O-])NC(=O)CC[N+](C)(C)CCO	3%	-18%	3.2µM*	?	8.9µM*	2.8µM*
O=C(c1cccc(NS(=O)(=O)c2ccc(F)c(F)c2)c1)N1CCCCC1	·	-2%	3%	?	33%	-3%
COc1cc(OC)c(NC(=O)c2cn(C3CCCC3)c(=O)c3c2c2ccccc2n3C)cc1Cl	·	·	2%	1%[59 µM]	10%	-14%
CC(C)(C(=O)N1CCC1(C)C(=O)NS(=O)(=O)c1ccc(Cl)s1)c1ccccc1 (stereo not given)	·	1%	·	·	·	·
C#CCOc1ccc(C2C3=C(CCCC3=O)N(CC(=O)O)C3=C2C(=O)CCC3)cc1Br	-12%	-13%	-5%	?	27%	5%
CCc1ccc(C(=O)c2cn(CC(=O)NCCc3ccccc3)c3nc(C)ccc3c2=O)cc1	·	·	-29%	7%[59 µM]	11%	-1%
Cc1nc(Nc2ccc(C(=O)O)cc2)sc1-c1ccccc1	15%	-24%	?	-39%	10%	-34%
SMILES	Sfp PPTase inh	PLK1 PBD inh	JMJD2A Tudor	G9a inh	HP1b binding inh	BAZ2B block
CC(=O)c1cc2c(O)c(O)ccc2o1	56µM*	-5%	?	4µM*	15%	-30%
CCn1nc(C(=O)OCC(=O)c2ccc3c(c2)OCCO3)c2ccccc2c1=O	5%	21µM*	50µM*	?	-2%	-23%
N#CC1=C(N)C2=CCCC[C@H]2[C@H](c2ccc(Br)cc2)C1(C#N)C#N	7.1µM*	?	-26%	?	43%	-34%
Nc1nc(-c2ccc(F)cc2)cs1	9%	?	-23%	45µM*	-39%	?
CN(C)CCCN(C(=O)c1ccc(S(=O)(=O)N2CCOCC2)cc1)c1nc2cc3c(cc2s1)OCO3	-6%	5%	-12%	·	39%	-14%
CC(C)(C)c1nc(SCC(=O)c2ccccc2)c2ccccc2n1	?	-18%	79%	124%	69%	56%
Cc1ccc(S(=O)(=O)NCCOc2nc(N(C)C)nc(N3CCOCC3)n2)cc1	-12%	-4%	3%	-10%[12.7 µM]	14%	-3%
O=C(Nc1ccc(N2CCCC2)cc1)C(c1ccccc1)c1ccccc1	50µM*	-1%	?	32µM*	-13%	?
CCOCCCn1c(=N)c(C(=O)NCc2cccnc2)cc2c(=O)n3ccccc3nc21	·	·	-17%	-3%[59 µM]	34%	-14%
O=C(NCCc1nc2ccccc2n1Cc1ccc(Cl)cc1Cl)c1ccco1	·	·	?	-30%[59 µM]	6%	?
OC[C@@H]1O[C@](CO)(O[C@H]2O[C@H](CO)[C@@H](O)[C@H](O)[C@H]2O)[C@H](O)[C@H]1O	13%	·	·	3%[12.7 µM]	·	·
O=C1c2cccc3c(O)ccc(c23)C(=O)N1Cc1ccccc1	?	6µM*	36%	9%[2.33 µM]	50%	5%
NCCCC[C@H](N)C(=O)N[C@@H](CCCN=C(N)N)C(=O)N1CCC[C@H]1C(=O)N1CCC[C@H]1C(=O)NCC(=O)N[C@@H](Cc1ccccc1)C(=O)N[C@@H](CO)C(=O)N1CCC[C@H]1C(=O)N[C@@H](Cc1ccccc1)C(=O)O	6%	·	·	·	·	·
Cc1ccn(CC(=O)N2CCCC(N3CCN(Cc4ccc5c(c4)OCO5)CC3)C2)n1 (stereo not given)	13%	-3%	-3%	?	16%	-9%
c1ccc(Oc2cccc(CN3CCCCC3)c2)cc1	-3%	-7%	-12%	-10%	10%	?
NC(=O)COc1ccc(/C=N\NC(=O)CC(=O)NCCc2ccccc2)cc1	12%	-5%	-11%	-4%[2.33 µM]	8%	7%
NS(=O)(=O)c1cccc(NC(=O)CCC(=O)c2cccs2)c1	14%	-7%	-14%	22%[2.33 µM]	10%	2%
COC(=O)C(CCSC)Nc1ncnc2onc(-c3ccc(F)cc3)c12 (stereo not given)	·	·	-15%	9%[59 µM]	17%	-8%

Bioassay records from PubChem.
